A number with no mark means an inactive call. How the calls were made is not given here.
Molecular target: Pantothenate synthetase (Mycobacterium tuberculosis (strain ATCC 25618 / H37Rv)) (UniProt P9WIL5)
Assay: Coupled enzyme confirmation of inhibitors against recombinant Mtb PanC (AID 375);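 further: 0% = full reaction with vehicle and 100% = no enzyme background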
Conditions: coupled enzyme assay; at 10 µM, stronger effect = higher value

Chain of Pantothenate synthetase (Mycobacterium tuberculosis (strain ATCC 25618 / H37Rv)) (P9WIL5 whole entry, looked up): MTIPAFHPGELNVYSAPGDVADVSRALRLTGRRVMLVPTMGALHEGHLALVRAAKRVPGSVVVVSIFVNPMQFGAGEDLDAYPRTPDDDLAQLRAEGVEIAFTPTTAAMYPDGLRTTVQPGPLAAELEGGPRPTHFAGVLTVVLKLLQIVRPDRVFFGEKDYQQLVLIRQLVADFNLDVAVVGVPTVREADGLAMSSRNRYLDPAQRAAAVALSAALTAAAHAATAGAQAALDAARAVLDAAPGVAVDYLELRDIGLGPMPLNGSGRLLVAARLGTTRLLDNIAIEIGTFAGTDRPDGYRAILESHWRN

SMILES	inhibition [%]
COc1ccc(Cl)cc1NC(=O)CCN1CCN(c2ccccc2C)CC1	0
CN1/C(=C\C(=O)C(F)F)C(C)(C)c2ccccc21	0
CC(=O)Nc1nc(C)c(-c2csc(Nc3ccc(O)cc3)n2)s1	0
CCCOc1ccccc1NC(=O)c1ccc(N)cc1	3
Nc1cc(C(=O)O)ccc1Nc1ccccc1	0
COc1cccc(C(=O)N2CCCC(c3nc(-c4cccs4)no3)C2)c1 (configuration not stated)	0
Cc1ccc(Oc2ccc(-c3nc(N)nc(N)n3)cc2)cc1	7
CCOC(=O)c1ccc(CNC(=O)C(Cc2c[nH]c3ccccc23)NC(C)=O)o1 (configuration not stated)	3
O=C(CSc1nnc(-c2ccccc2Cl)n1Cc1ccco1)Nc1ccc2c(c1)OCCO2	2
Cc1cccc(OCCCc2c(C)n[nH]c2C)c1	0
OC(CN1CCCCC1)Cn1c(C(F)(F)F)nc2ccccc21 (configuration not stated)	9
O=c1c2nnn(Cc3ccc(Cl)cc3)c2ncn1Cc1ccc(F)cc1	0
COc1ccc(N2CCN(Cc3nc4ccccc4c(=O)[nH]3)CC2)cc1	0
CCOC(=O)Cn1ncc(-c2ccccc2)c1N	6
Cc1cc(C)n(C(C)n2nc(C)cc2C)n1	6
Cc1nn(-c2ccccc2)c2[nH]c(C(F)(F)F)cc(=O)c12	1
COc1cccc(CN2CCN(C(=O)CC(C)C)CC2)c1	6
COc1cc(-c2nc(-c3cccc(C(F)(F)F)c3)no2)cc(OC)c1OC	0
O=C(CSc1nc2ccccc2[nH]1)N1CCCCC1	0
COc1ccc(C(=O)NCCc2nnc(SCc3nc4ccccc4c(=O)[nH]3)n2C)cc1	0
COc1ccc(-c2noc(CN3CCC(Cc4ccccc4)CC3)n2)cc1	0
Nc1sccc1C(=O)c1ccc(Cl)cc1	0

Reference: PubChem BioAssay
